# PubChem BioAssay (NCATS)
# Results filed as inconclusive are left out. Unmarked numbers belong to inactive results. The source made the active and inactive calls. Calls follow the shape of the dose curve; as a rule, active = well fitted inhibition curve with a large enough effect; inconclusive = small, poorly fitted or top-dose-only effect; inactive = flat fitted curve, though single readings scatter.
# Assay: P-glycoprotein substrates identified in KB-8-5-11 adenocarcinoma cell line, qHTS therapeutic library screen (AID 1346987); also: nearly all actives have a fitted effect of over 65% in size
# Details: KB-8-5-11 (P-gp overexpressing) viability, CellTiter-Glo, 72 h; series mostly up to 44.5 µM; activity change, negative = cytotoxicity: at the top concentration
# Procedure, shortened: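 Luminescence from CellTiter-Glo, read 5 min after addition, quantified survival of KB-8-5-11 (P-gp-overexpressing) cells exposed to compounds for 72 h. AC50 was derived from concentration-response curves.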
# % is scaled to controls: 0 for no effect and ±100 for the full control effect; potency is read from the fitted curve at half-maximal effect.
SMILES,"activity change, negative = cytotoxicity",Potency
CC[C@H](C)/C=C(C)/C=C/C1=CC2=CC(=O)[C@]3(C)OC(=O)[C@@H](C(C)=O)[C@@H]3C2=CO1,3.81%,–
CC1CCC/C=C/C(=O)c2c(O)cc(O)cc2CC(=O)O1 (stereo not drawn),–,5.8 µM (active)
Cc1cc2c(N3CCCC3)nc(N3CCCC3)nc2n1C,-13.7%,–
